Measured values reported in the supplement of paper PMC12645437, “Orthogonal IMiD-Degron Pairs Induce Selective Protein Degradation in Cells” (ACS Chemical Biology, 2025).
The full ranking holds about 8,300 sequences; the median of “log2 fold change of degron read counts, EGFP-low vs EGFP+ sorted cells (limma voom), compound-induced degradation” is about -1.1, and the highest 2% start at about 3.2. Many of the other results were omitted from the sample, so the highest values are more common in it than they were.

Target: T1, CRBN, Q96SW2
T1 chain: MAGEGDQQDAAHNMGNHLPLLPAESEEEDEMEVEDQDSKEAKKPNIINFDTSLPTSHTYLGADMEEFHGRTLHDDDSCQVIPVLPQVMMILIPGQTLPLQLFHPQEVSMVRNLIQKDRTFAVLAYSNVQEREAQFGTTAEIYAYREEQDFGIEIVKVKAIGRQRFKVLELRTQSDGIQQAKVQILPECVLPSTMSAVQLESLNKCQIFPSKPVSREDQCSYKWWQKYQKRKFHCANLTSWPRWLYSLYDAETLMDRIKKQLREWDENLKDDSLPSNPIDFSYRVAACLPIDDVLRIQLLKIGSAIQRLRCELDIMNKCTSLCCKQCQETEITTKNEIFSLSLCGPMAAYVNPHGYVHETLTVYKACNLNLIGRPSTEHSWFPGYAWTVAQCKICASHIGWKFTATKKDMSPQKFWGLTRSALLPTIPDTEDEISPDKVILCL
Assay: log2 fold change of degron read counts, EGFP-low vs EGFP+ sorted cells (limma voom), compound-induced degradation; higher = more compound-induced degradation of the degron-EGFP fusion; degrons are variants of IKZF1/3 zinc finger 2; compound dose not given here
Settings: Jurkat, 18 h

[1] = compound: compound 19 (5-tert-butyl-thalidomide)
[2] = compound: compound 22 (5-morpholino-thalidomide)
[3] = compound: compound 33 (diphenyl IMiD analogue)
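Note: pooled lentiviral library of zinc finger degron-EGFP fusions in mCherry-positive Jurkat cells, FACS-sorted after compound exposure, with degron abundance counted by next-generation sequencing.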

## LECPICGFPCTQKGNLLRHIKL [46L_47E_49P_50I_52G_53F_54P_55C_67L_, Q9UKT9]
[1]
  log2 fold change of degron read counts: -1.29
[2]
  log2 fold change of degron read counts: -1.77
[3]
  log2 fold change of degron read counts: -0.153
compound: thalidomide
  log2 fold change of degron read counts: 1.04

## FGCNQCGHHFTQKGNLLRHIKL [46F_47G_49N_50Q_52G_53H_54H_55F_67L_, Q9UKT9]
[1]
  log2 fold change of degron read counts: -2.24
[2]
  log2 fold change of degron read counts: -2.34
[3]
  log2 fold change of degron read counts: -1.76
compound: thalidomide
  log2 fold change of degron read counts: -1.83

## FGCEICGHTFTQKGNLLRHIKL [46F_47G_49E_50I_52G_53H_54T_55F_67L_, Q9UKT9]
[1]
  log2 fold change of degron read counts: -3.25
[2]
  log2 fold change of degron read counts: -2.98
[3]
  log2 fold change of degron read counts: -3.48
compound: thalidomide
  log2 fold change of degron read counts: -3.14

## FMCEICGHIFTQKGNLLRHIKL [46F_47M_49E_50I_52G_53H_54I_55F_67L_, Q9UKT9]
[1]
  log2 fold change of degron read counts: -2.42
[2]
  log2 fold change of degron read counts: -2.92
[3]
  log2 fold change of degron read counts: -1.97
compound: thalidomide
  log2 fold change of degron read counts: -2.73

## LQCNQCGFNCTQKGNLLRHIKL [46L_47Q_49N_50Q_52G_53F_54N_55C_67L_, Q9UKT9]
[1]
  log2 fold change of degron read counts: -2.28
[2]
  log2 fold change of degron read counts: -2.12
[3]
  log2 fold change of degron read counts: -2.51
compound: thalidomide
  log2 fold change of degron read counts: -1.67

## FHCPICGHHFTQKGNLLRHIKL [46F_47H_49P_50I_52G_53H_54H_55F_67L_, Q9UKT9]
[1]
  log2 fold change of degron read counts: -1.89
[2]
  log2 fold change of degron read counts: -2.04
[3]
  log2 fold change of degron read counts: -1.22
compound: thalidomide
  log2 fold change of degron read counts: -1.88

## FDCNVCGAQFTQKGNLLRHIKL [46F_47D_49N_50V_52G_53A_54Q_55F_67L_, Q9UKT9]
[1]
  log2 fold change of degron read counts: -1.58
[2]
  log2 fold change of degron read counts: -1.29
[3]
  log2 fold change of degron read counts: -0.82
compound: thalidomide
  log2 fold change of degron read counts: -0.778

## FVCEQCGAGFTQKGNLLRHIKL [46F_47V_49E_50Q_52G_53A_54G_55F_67L_, Q9UKT9]
[1]
  log2 fold change of degron read counts: -1.4
[2]
  log2 fold change of degron read counts: -0.248
[3]
  log2 fold change of degron read counts: 0.586
compound: thalidomide
  log2 fold change of degron read counts: 1.2

## FKCPICGHRFTQKGNLLRHIKL [46F_47K_49P_50I_52G_53H_54R_55F_67L_, Q9UKT9]
[1]
  log2 fold change of degron read counts: -2.63
[2]
  log2 fold change of degron read counts: -2.88
[3]
  log2 fold change of degron read counts: -3.36
compound: thalidomide
  log2 fold change of degron read counts: -2.52

## FQCDICGAFFTQKGNLLRHIKL [46F_47Q_49D_50I_52G_53A_54F_55F_67L_, Q9UKT9]
[1]
  log2 fold change of degron read counts: -2.31
[2]
  log2 fold change of degron read counts: -1.64
[3]
  log2 fold change of degron read counts: 0.643
compound: thalidomide
  log2 fold change of degron read counts: 0.872

## FECNQCGRDFTQKGNLLRHIKL [46F_47E_49N_50Q_52G_53R_54D_55F_67L_, Q9UKT9]
[1]
  log2 fold change of degron read counts: -3.19
[2]
  log2 fold change of degron read counts: -3.55
[3]
  log2 fold change of degron read counts: -3.13
compound: thalidomide
  log2 fold change of degron read counts: -3.35

## LNCPICGFCCTQKGNLLRHIKL [46L_47N_49P_50I_52G_53F_54C_55C_67L_, Q9UKT9]
[1]
  log2 fold change of degron read counts: 1.6
[2]
  log2 fold change of degron read counts: 0.635
[3]
  log2 fold change of degron read counts: 0.926
compound: thalidomide
  log2 fold change of degron read counts: 1.15

## LQCPICGFCCTQKGNLLRHIKL [46L_47Q_49P_50I_52G_53F_54C_55C_67L_, Q9UKT9]
[1]
  log2 fold change of degron read counts: 1.14
[2]
  log2 fold change of degron read counts: 2.25
[3]
  log2 fold change of degron read counts: 2.13
compound: thalidomide
  log2 fold change of degron read counts: 3.61

## LYCPICGFCCTQKGNLLRHIKL [46L_47Y_49P_50I_52G_53F_54C_55C_67L_, Q9UKT9]
[1]
  log2 fold change of degron read counts: 3.56
[2]
  log2 fold change of degron read counts: 3.56
[3]
  log2 fold change of degron read counts: 2.91
compound: thalidomide
  log2 fold change of degron read counts: 1.99

## LHCPICGFCCTQKGNLLRHIKL [46L_47H_49P_50I_52G_53F_54C_55C_67L_, Q9UKT9]
[1]
  log2 fold change of degron read counts: 2.7
[2]
  log2 fold change of degron read counts: 2.71
[3]
  log2 fold change of degron read counts: 2.46
compound: thalidomide
  log2 fold change of degron read counts: 1.82

## LICPICGFCCTQKGNLLRHIKL [46L_47I_49P_50I_52G_53F_54C_55C_67L_, Q9UKT9]
[1]
  log2 fold change of degron read counts: 0.314
[2]
  log2 fold change of degron read counts: 1.98
[3]
  log2 fold change of degron read counts: 1.85
compound: thalidomide
  log2 fold change of degron read counts: 2.51

## LVCPICGFCCTQKGNLLRHIKL [46L_47V_49P_50I_52G_53F_54C_55C_67L_, Q9UKT9]
[1]
  log2 fold change of degron read counts: 1.02
[2]
  log2 fold change of degron read counts: 2.52
[3]
  log2 fold change of degron read counts: 2.24
compound: thalidomide
  log2 fold change of degron read counts: 2.97

## LMCPICGFCCTQKGNLLRHIKL [46L_47M_49P_50I_52G_53F_54C_55C_67L_, Q9UKT9]
[1]
  log2 fold change of degron read counts: 0.471
[2]
  log2 fold change of degron read counts: 1.34
[3]
  log2 fold change of degron read counts: 2.61
compound: thalidomide
  log2 fold change of degron read counts: 2.08

## LFCPICGFCCTQKGNLLRHIKL [46L_47F_49P_50I_52G_53F_54C_55C_67L_, Q9UKT9]
[1]
  log2 fold change of degron read counts: 3.44
[2]
  log2 fold change of degron read counts: 3.46
[3]
  log2 fold change of degron read counts: 2.76
compound: thalidomide
  log2 fold change of degron read counts: 2.26

## LWCPICGFCCTQKGNLLRHIKL [46L_47W_49P_50I_52G_53F_54C_55C_67L_, Q9UKT9]
[1]
  log2 fold change of degron read counts: 3.2
[2]
  log2 fold change of degron read counts: 3.49
[3]
  log2 fold change of degron read counts: 2.92
compound: thalidomide
  log2 fold change of degron read counts: 2.17

## LDCPICGFCCTQKGNLLRHIKL [46L_47D_49P_50I_52G_53F_54C_55C_67L_, Q9UKT9]
[1]
  log2 fold change of degron read counts: 0.0932
[2]
  log2 fold change of degron read counts: -0.387
[3]
  log2 fold change of degron read counts: 0.637
compound: thalidomide
  log2 fold change of degron read counts: 1.33

## LLCPICGFCCTQKGNLLRHIKL [46L_47L_49P_50I_52G_53F_54C_55C_67L_, Q9UKT9]
[1]
  log2 fold change of degron read counts: 0.766
[2]
  log2 fold change of degron read counts: 0.49
[3]
  log2 fold change of degron read counts: 1.44
compound: thalidomide
  log2 fold change of degron read counts: 1.92

## LCCPICGFCCTQKGNLLRHIKL [46L_47C_49P_50I_52G_53F_54C_55C_67L_, Q9UKT9]
[1]
  log2 fold change of degron read counts: 1.74
[2]
  log2 fold change of degron read counts: 2.1
[3]
  log2 fold change of degron read counts: 2.79
compound: thalidomide
  log2 fold change of degron read counts: 2.63

## FVCNVCGARFTQKGNLLRHIKL [46F_47V_49N_50V_52G_53A_54R_55F_67L_, Q9UKT9]
[1]
  log2 fold change of degron read counts: -0.689
[2]
  log2 fold change of degron read counts: 0.0526
[3]
  log2 fold change of degron read counts: -0.518
compound: thalidomide
  log2 fold change of degron read counts: 0.565

## FDCEICGHAFTQKGNLLRHIKL [46F_47D_49E_50I_52G_53H_54A_55F_67L_, Q9UKT9]
[1]
  log2 fold change of degron read counts: -2.17
[2]
  log2 fold change of degron read counts: -2.36
[3]
  log2 fold change of degron read counts: -2.99
compound: thalidomide
  log2 fold change of degron read counts: -2.62

## FQCEICGHAFTQKGNLLRHIKL [46F_47Q_49E_50I_52G_53H_54A_55F_67L_, Q9UKT9]
[1]
  log2 fold change of degron read counts: -3.35
[2]
  log2 fold change of degron read counts: -3.01
[3]
  log2 fold change of degron read counts: -2.87
compound: thalidomide
  log2 fold change of degron read counts: -1.5

## FGCNQCGRAFTQKGNLLRHIKL [46F_47G_49N_50Q_52G_53R_54A_55F_67L_, Q9UKT9]
[1]
  log2 fold change of degron read counts: -2.18
[2]
  log2 fold change of degron read counts: -2.21
[3]
  log2 fold change of degron read counts: -2.02
compound: thalidomide
  log2 fold change of degron read counts: -1.91

## FSCEICGRSFTQKGNLLRHIKL [46F_47S_49E_50I_52G_53R_54S_55F_67L_, Q9UKT9]
[1]
  log2 fold change of degron read counts: -1.46
[2]
  log2 fold change of degron read counts: -2.51
[3]
  log2 fold change of degron read counts: -1.36
compound: thalidomide
  log2 fold change of degron read counts: -1.71
